Results published in PubChem BioAssay (NCATS).
Where “and” joins values, the source holds several entries; their conditions need not be identical. Equal entries are not always repeated. Inconclusive results are not listed. Calls of active or inactive are those of the source. Calls follow the shape of the dose curve; as a rule, active = well fitted curve in either direction with a large enough effect (not every such curve was filed as active); inconclusive = small, poorly fitted or top-dose-only effect, or another doubt; inactive = flat fitted curve, though single readings scatter.

Experiment: NFAT Signaling Pathway (AID 444);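 also: carbachol stimulus at about its EC50 of 1 µM final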
Details: Jurkat NFAT-bla M1, carbachol, beta-lactamase ratio, 5 h; at 17.2 µM (top of the series)
Method in brief: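 Read-out: CCF4 FRET ratio (460 nm/530 nm) after 1 h RT dye loading, used for %activity and AC50 from titration series. Cells: Jurkat NFAT-β-lactamase/M1 line, treated with compound plus 1 uM carbachol for 5 h, 37 °C.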
% is scaled to controls: 0 for no effect and ±100 for the full control effect.

Row | SMILES | activity change, negative = inhibition
1 | NC(N)=NC(=O)c1nc(Cl)c(N)nc1N | 8.59% (inactive) and -17.4% (inactive)
2 | N=c1nc(N2CCCCC2)cc(N)n1O | -4.8% (inactive)
3 | NNCCc1ccccc1 | -10.8% (inactive)
4 | Clc1cccc(Cl)c1NC1=NCCN1 | -11.5% (inactive)
5 | Nc1ccc(S(=O)(=O)Nc2ccnn2-c2ccccc2)cc1 | -4.12% (inactive)
6 | Cc1cnc(NC(=O)C2=C(O)c3ccccc3S(=O)(=O)N2C)s1 | -9.71% (inactive)
7 | N#Cc1ccc(C(c2ccc(C#N)cc2)n2cncn2)cc1 | -8.25% (inactive)
8 | O=c1n(CCCN2CCN(c3cccc(Cl)c3)CC2)nc2ccccn12 | -9.78% (inactive)
9 | COc1ccc2nc(S(=O)Cc3ncc(C)c(OC)c3C)[nH]c2c1 (stereo not given) | -26.1% (inactive) and -10.4% (inactive)
10 | Nc1nc2ccc(OC(F)(F)F)cc2s1 | 0.982% (inactive) and -0.48% (inactive)
11 | Cn1cnc([N+](=O)[O-])c1Sc1ncnc2nc[nH]c12 | 13.3% (inactive)
12 | CNC[C@H](O)c1cccc(O)c1 | -25.3% (inactive)
13 | NS(=O)(=O)c1cc2c(cc1Cl)NC=NS2(=O)=O | -2.56% (inactive) and 9.37% (inactive)
14 | N[C@@H]1CONC1=O | -1.83% (inactive)
15 | C[C@]12CCC(=O)C=C1CC[C@@H]1[C@@H]2[C@@H](O)C[C@@]2(C)[C@H]1CC[C@]2(O)C(=O)CO | 18.6% (inactive)
16 | Cc1cc2c(C(C)C)c(O)c(O)c(C=O)c2c(O)c1-c1c(C)cc2c(C(C)C)c(O)c(O)c(C=O)c2c1O | -68.3% (active)
17 | Cc1oncc1C(=O)Nc1ccc(C(F)(F)F)cc1 | 0.0794% (inactive) and 7.99% (inactive)
18 | CCCCNc1cc(C(=O)O)cc(S(N)(=O)=O)c1Oc1ccccc1 | 1.71% (inactive) and -0.748% (inactive)
19 | O=C1CCc2cc(OCCCCc3nnnn3C3CCCCC3)ccc2N1 | -6.28% (inactive)
20 | Cc1[nH]c(=O)c(C#N)cc1-c1ccncc1 | -20.1% (inactive)
21 | Nc1nc2c(ncn2COCCO)c(=O)[nH]1 | -0.796% (inactive) and 22.4% (inactive)
22 | CCOC(=O)C1=C[C@@]2(CC)CCCN3CCc4c(n1c1ccccc41)[C@H]32 | -3.7% (inactive)
23 | Cc1ccc(N(CC2=NCCN2)c2cccc(O)c2)cc1 | -19.1% (inactive) and -11.9% (inactive) and 3.66% (inactive)
24 | Cc1ccccc1C(OCCN(C)C)c1ccccc1 (stereo not given) | -85.9% (active)
25 | C1COC(NC(C2CC2)C2CC2)=N1 | -20.2% (inactive) and 11.2% (inactive)
